The structures appear in SMILES notation. Results filed as inconclusive are left out. A call without a number means that no potency is given here. Calls of active or inactive are those of the source. Calls follow the shape of the full dose curve.

For this assay, the target named is Beta-2 adrenergic receptor (Homo sapiens) (UniProt P07550). The experiment in a line: Adrenergic beta2 receptor (ADRB2) small molecule antagonists, cell-based qHTS assay (AID 1963592). Also: nearly all actives have a fitted effect of over 50% in size. Conditions: CHO-ADRB2 cells, isoproterenol-stimulated cAMP HTRF ratio, 0.5 h; series mostly up to 92.4 µM. An excerpt: U.S. Tox21 Program National Center for Advancing Translational Sciences [NCATS] Division of Preclinical Innovation [DPI] U.S. Environmental Protection Agency [EPA] National Institutes of Environmental Health Sciences [NIEHS] National Toxicology Program [NTP] U.S. Food and Drug Administration [FDA] Tox21 Assay Overview: Beta adrenergic receptors (Beta-ARs) belong to the G-protein coupled receptor (GPCR) superfamily, includes three subtypes - beta1, beta2, and beta3. Beta1-AR is the predominant receptor subtype expressed in the heart, and beta2-AR is expressed in the kidney, lung, blood vessel and in the heart, and beta3 is found in the adipocytes. Beta1 and 2 ARs couple to Gs protein and elevate cyclic adenosine mono phosphate (cAMP), which activates protein kinase A and leads to the downstream signaling responsible for the physiological actions. Beta-AR agonists or antagonists are the most prescribed therapeutic agents for heart failure and asthma, and these were one of the first target receptors for the rational drug design. Tox21 10K compound library was screened using the cAMP-Gs dynamic assay (Cisbio Bioassays, Shelton, CT) to identify agonists/antagonists of the Gs-coupled human adrenergic, beta2 receptor (ADRB2) in the CHO-ADRB2 cell line (Codex BioSolutions, Inc. Gaithersburg, MD), which stably over-expresses ADRB2. The principle of cAMP-Gs dynamic assay is based on HTRF technology, which facilitates the fluorescence resonance energy transfer (FRET) between donor Europium cryptate and acceptor d2-labeled cAMP. The cAMP generated within cells competes with the red acceptor, d2-labled cAMP, for binding to the monoclonal anti-cAMP-cryptate (Europium donor). An increase in intracellular cAMP leads to the disruption of FRET signal, and the signal is inversely proportional to the cAMP concentration. Propranolol HCl (Sigma-Aldrich, St. Louis, MO) was used as a positive control in the screening.
Chain of Beta-2 adrenergic receptor (Homo sapiens) (P07550 whole entry, looked up): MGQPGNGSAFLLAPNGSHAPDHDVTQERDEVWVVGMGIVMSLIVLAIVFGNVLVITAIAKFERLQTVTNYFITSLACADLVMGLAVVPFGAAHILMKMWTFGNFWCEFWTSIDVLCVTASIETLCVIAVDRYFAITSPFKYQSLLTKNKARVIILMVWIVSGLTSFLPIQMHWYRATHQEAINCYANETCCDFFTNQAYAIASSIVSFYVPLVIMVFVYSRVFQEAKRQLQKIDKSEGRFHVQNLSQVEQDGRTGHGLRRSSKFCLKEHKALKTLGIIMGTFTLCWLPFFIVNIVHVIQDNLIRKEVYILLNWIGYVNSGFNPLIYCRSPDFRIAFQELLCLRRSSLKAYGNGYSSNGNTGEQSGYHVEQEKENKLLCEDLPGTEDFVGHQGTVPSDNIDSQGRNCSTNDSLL
Tox21 Assay Protocol Summary: CHO-ADRB2 cells were dispensed at 1,000/well in 4uL assay medium into white/solid 1536-well plates (Greiner Bio-One North America Inc., Monroe, NC) using a Multidrop Combi dispenser (ThermoFisher Scientific, Waltham, MA). The assay plates were incubated at 37C and 5% CO2 for an overnight (18-20hr). Then positive control and test compounds dissolved in DMSO were transferred to the assay plates at 23nL using a Pintool station (Wako, San Diego, CA). Following the compound and positive control transfer, 1uL agonist-stimulation mix containing 1nM Isoproterenol HCl, 100uM IBMX and 25uM Ro-20-1724 was added to each well of the assay plates using BioRAPTR Flying Reagent Dispenser (FRD, Beckman Coulter, Brea, CA). The assay plates were incubated at room temperature for 0.5hr. Then 2.5ul each d2-labled cAMP and anti-cAMP-cryptate solutions were added separately to each well of the assay plates using an FRD and the assay plates were incubated at room temperature for 1hr. The fluorescence signal was measured at two different wavelengths (665nm and 615nm) using an Envision plate reader (Perkin Elmer, Shelton, CT). Data were expressed as the ratio of 665 nm/615 nm.
In general terms: Quantitative high-throughput screening tests each substance at several concentrations.
Turning to `CCN(CC)c1ccc(C(=O)c2ccccc2C(=O)O)c(O)c1`, the Potency result was “inactive”.

As to `CC(C)C(=O)OCCOc1ccccc1`, the Potency result was “inactive”.

Consider `CCC(N)(CO)CO`, for which the Potency entry is “inactive”.

With `CCCCCCCCC(=O)OCC`, the Potency entry was “inactive”.

As for `N=C(N)c1ccc2cc(OC(=O)c3ccc(N=C(N)N)cc3)ccc2c1`, the Potency entry is “inactive”.

For the molecule `CCCc1ccccc1`, the Potency entry was “inactive”.

For the molecule `OCC(CO)(CO)CO`, the Potency result is “inactive”.

As to `CC(C)c1ccc(S(=O)(=O)O)cc1`, the Potency entry is “inactive”.

In the case of `O=P(O)(O)O`, the Potency result is “inactive”.

In the case of `COC(=O)c1c(Cl)c(Cl)c(C(=O)OC)c(Cl)c1Cl`, the Potency result is “inactive”.

Consider `Cc1cnccn1`, for which the Potency entry was “inactive”.

`NC[C@H]1O[C@H](O[C@H]2[C@H](O)[C@@H](O[C@H]3O[C@H](CO)[C@@H](O)[C@H](N)[C@H]3O)[C@H](N)C[C@@H]2N)[C@H](N)[C@@H](O)[C@@H]1O`: the activity change, negative = inhibition is 5.76% [at 19 µM] (inactive).

`CC(C)OC(=O)C(O)(CC(=O)O)CC(=O)O`: the Potency entry was “inactive”.

Consider `CC(C)CNCC(C)C`, for which the Potency result was “inactive”.

On to `CC(N)CN` (stereo not given), for which the Potency result is “inactive”.

Turning to `CCCc1c2oc(C(=O)O)cc(=O)c2cc2c(=O)cc(C(=O)O)n(CC)c12`, the Potency entry was “inactive”.

Consider `Cc1ccc(C)cc1`, for which the Potency result was “inactive”.

Regarding `CCCC(=O)C(C)=O`, the Potency result was “inactive”.

Regarding `CCCCC(=O)N(C)C`, the Potency result was “inactive”.

In the case of `CCC(=O)OC(C)(C)C1CC=C(C)CC1` (stereo not given), the Potency entry is “inactive”.

On to `CC(COCCO)OCCO` (stereo not given), for which the Potency result was “inactive”.

Consider `CCOC(OCC)OCC`, for which the Potency entry is “inactive”.

Consider `CCCCC1CCC(=O)O1` (stereo not given), for which the Potency result was “inactive”.

As for `C=CC(=O)NCOCC(C)C`, the Potency result is “inactive”.

For `C=CC(=O)CCCCC`, the Potency result is “inactive”.

`CC1(C)[C@@H]2CC[C@]3(C2)[C@@H]1C(=O)CCC3(C)C`: the Potency result is “inactive”.

On to `C=CC(=O)OCCOC(=O)C=C`, for which the Potency result is “inactive”.

Regarding `Cc1cccc(N(C)C)c1`, the Potency entry is “inactive”.

For `CC(O)CCCCn1c(=O)c2c(ncn2C)n(C)c1=O` (stereo not given), the Potency entry is “inactive”.

On to `COc1cc(C(=O)N2CCOCC2)cc(OC)c1OC`, for which the Potency entry was “inactive”.

For the molecule `Cc1cccc(N)n1`, the Potency result is “inactive”.

Turning to `CCOC(=O)CC(C)=O`, the Potency result was “inactive”.

Take `FC(F)(F)C(Cl)Br` (stereo not given): the Potency entry is “inactive”.

As to `CC(=O)OCC1=C(C(=O)O)N2C(=O)[C@@H](NC(=O)Cc3cccs3)[C@H]2SC1`, the Potency result was “inactive”.

For `CC(C)C(=O)OC(=O)C(C)C`, the Potency entry was “inactive”.

As to `CO[Si](CCCNCCC[Si](OC)(OC)OC)(OC)OC`, the Potency result is “inactive”.

On to `O=c1[nH]cnc2c1ncn2[C@@H]1O[C@H](CO)[C@@H](O)[C@H]1O`, for which the Potency entry was “inactive”.

In the case of `C=C1C[C@]23C[C@@]1(O)CC[C@H]2[C@@]12C=C[C@H](O)[C@@](C)(C(=O)O1)[C@H]2[C@@H]3C(=O)O`, the Potency entry was “inactive”.

Regarding `OC[C@H]1O[C@H](O[C@H]2O[C@H](CO)[C@@H](O)[C@H](O)[C@H]2O)[C@H](O)[C@@H](O)[C@@H]1O`, the Potency result is “inactive”.

Turning to `CC(=O)NC(Cc1ccccc1)C(=O)O` (stereo not given), the Potency result is “inactive”.
